Assay [1] relates to XIP peptide (Xip251-270) binding. The experiment in a line: XIP fragment 251-270 binding compounds – biochemical, small-molecule microarray, fluorescence 635/667 nm, 0.1 µg/mL protein, primary screen (AID 1182). The settings on record: fluorescent protein binding, 635 nm, higher = more signal, called active from +8 up or from −8 down.
The next assay concerns XIP peptide (Xip251-270). Put plainly: compounds binding XIP fragment 251-270 – biochemical, small-molecule microarray, fluorescence 635/667 nm, 0.5 µg/mL protein, primary screen (AID 1183). The settings on record: fluorescence 635 nm, higher = more signal.
Assay [2] in a line: blood-stage malaria parasite viability loss – strain 3D7, DAPI fluorescence, 100 nL, primary screen (AID 1184).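 Note: parasites grown inside human red blood cells in medium with human serum.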 The settings on record: P. falciparum 3D7 growth, 3 d, higher = more signal.
Assay [3] concerns the target Homeobox protein Hox-A13 (Mus musculus) (UniProt Q62424). The experiment in a line: disruptors of Hoxa13 oligonucleotide interaction – biochemical, fluorescence polarization, labeled oligonucleotide, primary screen (AID 1185). The conditions noted are these: Hoxa13:DNA binding, 15 min, higher = more signal, called active from +8 up or from −8 down. For orientation: In fluorescence polarisation assays a small probe gives low polarisation when free and higher when bound to something large.

The nature of assay [4]: blockers of DNA damage checkpoint Chk1 activation – imaging, HeLa, hydroxyurea, phospho-Chk1 antibody, percent positive cells, primary screen (AID 1186). The conditions noted are these: hydroxyurea-induced phospho-Chk1 immunofluorescence imaging, higher = more signal.
Assay [5] in a line: blockers of DNA damage checkpoint Chk1 activation – imaging, HeLa, hydroxyurea, phospho-Chk1 nuclear intensity, primary screen (AID 1187). The conditions noted are these: hydroxyurea-induced phospho-Chk1 immunofluorescence imaging, higher = more signal.

The structures appear in SMILES notation. Active and inactive are the calls of the source. Unless noted, the rule behind the calls is not given here.

Chain of Homeobox protein Hox-A13 (Mus musculus) (Q62424 whole entry, looked up): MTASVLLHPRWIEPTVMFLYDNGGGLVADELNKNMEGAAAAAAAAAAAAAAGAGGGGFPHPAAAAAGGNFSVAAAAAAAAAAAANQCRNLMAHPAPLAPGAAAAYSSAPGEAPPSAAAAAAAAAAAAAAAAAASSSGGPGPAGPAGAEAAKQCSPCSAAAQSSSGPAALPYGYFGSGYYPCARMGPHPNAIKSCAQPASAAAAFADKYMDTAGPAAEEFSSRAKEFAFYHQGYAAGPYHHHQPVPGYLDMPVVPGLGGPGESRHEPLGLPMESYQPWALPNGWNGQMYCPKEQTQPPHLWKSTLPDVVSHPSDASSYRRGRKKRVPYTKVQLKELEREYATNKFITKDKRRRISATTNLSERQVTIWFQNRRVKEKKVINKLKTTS

On to `COc1ccc(CCN2C(=O)[C@@]3(c4ccc([N+](=O)[O-])cc4)CC(=O)N(C4CCCCC4)[C@@H]3c3ccc(CO)cc32)cc1`, for which the composite z-score in assay [1] was 1.23 (inactive); in the assay with XIP peptide (Xip251-270) it was 0.311. The z-score in assay [2] is 0.706; in assay [3] it was -0.544 (inactive); in assay [4], 0.135 (inactive); in assay [5] it was -0.0588 (inactive).

On to `C[N+](C)(C)CCCCNC(=O)[C@H]1C[C@H]2C(=O)N[C@@H](Cc3ccccc3)C(=O)N2[C@H]1c1ccc(O)cc1`, for which the composite z-score is 1.17 (inactive) in assay [1] and -0.229 with XIP peptide (Xip251-270). Moreover, the z-score in assay [2] was 0.498; in assay [3], -1.49 (inactive); in assay [4], 0.671 (inactive); in assay [5], 0.345 (inactive).

Regarding `C=C(CCCC)C(=O)CC[C@H](OC(=O)c1cccnc1)c1ccccc1OCCO`, the values for the composite z-score (in assay [1]; in the assay with XIP peptide (Xip251-270)) were 0.0328 (inactive) and 0.222, respectively. For the same molecule, the z-score is -3.02 in assay [2], -5.25 (inactive) in assay [3], -1.12 (inactive) in assay [4] and -0.27 (inactive) in assay [5].

On to `COc1ccc([Si](C)(C)[C@@H]2[C@@H](CCO)O[C@]3(C(=O)N(Cc4ccc(N5C(=O)COc6ccccc65)cc4)c4ccccc43)[C@H]2C)cc1`, for which the composite z-score is 0.906 (inactive) in assay [1] and 0.811 in the assay on XIP peptide (Xip251-270). In addition, the z-score in assay [2] is -2.81; in assay [3], -2.08 (inactive); in assay [4] it was -0.591 (inactive); in assay [5] it was -1.55 (inactive).

Take `C=CCNC(=O)[C@H]1[C@@H]2C(=O)O[C@@H](c3ccccc3)[C@@H](c3ccccc3)N2[C@@H](c2ccc(OCCO)cc2)[C@]12C(=O)N(C(=O)OCCOC)c1ccccc12`: the figures for the composite z-score (in assay [1]; in the assay on XIP peptide (Xip251-270)) were 0.95 (inactive) and 0.846, respectively. In addition, the z-score was -1.63 in assay [2], -4.21 (inactive) in assay [3], -0.105 (inactive) in assay [4] and -0.0934 (inactive) in assay [5].

With `[N-]=[N+]=NCc1ccccc1[C@@H]1OC(c2ccc(OCCCO)cc2)=N[C@]1(CCS(=O)(=O)c1ccccc1)C(=O)NCCN1CCOCC1`, the composite z-score in assay [1] is 1.16 (inactive); in the assay with XIP peptide (Xip251-270), 0.853. Moreover, the z-score in assay [2] is -2.19; in assay [3], -2.41 (inactive); in assay [4], 0.0054 (inactive); in assay [5] it was -0.373 (inactive).

On to `O=C1C[C@]2(c3ccc([N+](=O)[O-])cc3)C(=O)N(CCN3CCOCC3)c3cc(CO)ccc3[C@H]2N1C1CCCCC1`, for which the composite z-score in assay [1] was 1.2 (inactive); in the assay with XIP peptide (Xip251-270), 0.314. Moreover, the z-score in assay [2] was 0.476; in assay [3], -2.02 (inactive); in assay [4] it was -0.533 (inactive); in assay [5], -0.355 (inactive).

`Cc1ccc(C(C)CC(O)C2C=CC3C(=O)N(c4ccccc4)C(=O)C3N2Nc2ccc([N+](=O)[O-])cc2)o1` (stereo not given): the composite z-score in assay [1] is 0.099 (inactive); with XIP peptide (Xip251-270), 0.839. For the same molecule, the z-score in assay [2] is -1.1; in assay [3] it was -3.75 (inactive); in assay [4], 0.161 (inactive); in assay [5], 0.568 (inactive).

As for `O=C1O[C@H](c2ccccc2)[C@H](c2ccccc2)N2[C@H]1[C@@H](C(=O)O)[C@]1(C(=O)Nc3ccc(C#CC4=CCCCC4)cc31)[C@H]2c1ccccc1OCCO`, the composite z-score in assay [1] was 0.746 (inactive); in the assay on XIP peptide (Xip251-270), 0.745. The z-score in assay [2] is -1.86; in assay [3] it was -2.65 (inactive); in assay [4] it was 0.144 (inactive); in assay [5] it was -0.0653 (inactive).

In the case of `Cc1ccc(S[C@]2(C(=O)NCC(C)C)CC(=O)N(Cc3cc(C(F)(F)F)cc(C(F)(F)F)c3)[C@@H]2c2ccc(CO)cc2I)cc1`, the composite z-score in assay [1] is 0.861 (inactive); in the assay on XIP peptide (Xip251-270), 0.569. Besides, the z-score in assay [2] was -0.433; in assay [3], -2.28 (inactive); in assay [4], 0.208 (inactive); in assay [5], 0.473 (inactive).

For `CCCC[C@@H]1C[C@H]1[C@@H](NC(=O)c1ccco1)c1ccc(Cl)cc1`, the composite z-score is 0.593 (inactive) in assay [1] and -0.111 with XIP peptide (Xip251-270). For the same molecule, the z-score in assay [2] is -0.727; in assay [3] it was -3.18 (inactive); in assay [4], -0.522 (inactive); in assay [5], -0.995 (inactive).

With `CCCCc1cn(C[C@H](Cc2ccccc2)NC(=O)N[C@H](CO)CCc2oc(C(C)=O)c(C(=O)OC)c2C(=O)OC)nn1`, the results for the composite z-score (in assay [1]; with XIP peptide (Xip251-270)) were 0.703 (inactive) and 0.512, respectively. The z-score is -1.92 in assay [2], -4.73 (inactive) in assay [3], -0.185 (inactive) in assay [4] and -0.228 (inactive) in assay [5].

Consider `CCOC(=O)[C@H]1C/C=C/C[C@H](C(=O)OCC)C(=O)O[C@H]2[C@@H](OC)O[C@H](CO)[C@@H](OC(=O)Nc3cccc(F)c3)[C@@H]2OC1=O`, for which the composite z-score is 1.17 (inactive) in assay [1] and 0.526 with XIP peptide (Xip251-270). Also, the z-score in assay [2] is -1.73; in assay [3], -2.16 (inactive); in assay [4], -0.197 (inactive); in assay [5] it was -0.145 (inactive).

For `C=CCOC(=O)[C@H]1[C@@H]2C(=O)O[C@@H](c3ccccc3)[C@@H](c3ccccc3)N2[C@@H](c2ccc(OCCOC(=O)[C@H]3C[C@H]4C(=O)N[C@@H](CC(C)C)C(=O)N4[C@H]3c3ccc(O)cc3)cc2)[C@]12C(=O)Nc1ccc(I)cc12`, the figures for the composite z-score (in assay [1]; with XIP peptide (Xip251-270)) were 0.626 (inactive) and 0.75, respectively. Moreover, the z-score in assay [2] is -0.061; in assay [3] it was 6.65 (inactive); in assay [4], 0.293 (inactive); in assay [5], 0.198 (inactive).

For `CCOC(=O)C[C@H]1[C@H](OC(=O)c2cc3ccccc3oc2=O)[C@@H](NC(=O)C2CCCCC2)c2cc(OCCCO)ccc2N1C(=O)c1ccccc1`, the composite z-score in assay [1] is -0.194 (inactive); in the assay with XIP peptide (Xip251-270), 0.327. Moreover, the z-score in assay [2] was -1.73; in assay [3], -3.06 (inactive); in assay [4], 0.895 (inactive); in assay [5], 1.11 (inactive).

`C=CCC(OC(C)=O)[C@@H]1[C@@H](N(Cc2cccc3ccccc23)C(=O)c2ccc(-c3ccccc3)cc2)c2cc(OCCCO)ccc2N1C(=O)Cc1ccc(OC)cc1` (stereo not given in full): the composite z-score is -0.162 (inactive) in assay [1] and 0.637 in the assay on XIP peptide (Xip251-270). Moreover, the z-score in assay [2] is -1.17; in assay [3], -1.15 (inactive); in assay [4], -0.302 (inactive); in assay [5], -0.0837 (inactive).

`COc1ccc([Si](C)(C)[C@H]2[C@H](CCO)O[C@@]3(C(=O)N(C)c4c(Br)cc(C)cc43)[C@@H]2C)cc1`: the results for the composite z-score (in assay [1]; in the assay with XIP peptide (Xip251-270)) were 0.307 (inactive) and 0.837, respectively. Also, the z-score in assay [2] was -2.71; in assay [3], -5.78 (inactive); in assay [4] it was -1.08 (inactive); in assay [5], -1.73 (inactive).

Turning to `CCCCCN1CC=CC23O[C@@H]4/C=C\CCCOC(=O)C4[C@H]2C(=O)N(C(CO)C(C)C)[C@@H]3C1=O` (stereo not given in full), the composite z-score in assay [1] is -0.0186 (inactive); in the assay with XIP peptide (Xip251-270), 0.0798. The z-score in assay [2] is 0.609; in assay [3], -4.65 (inactive); in assay [4] it was -0.609 (inactive); in assay [5] it was -0.33 (inactive).

On to `C#CCN(CC=C(C)C)[C@H](CO)c1ccccc1`, for which the values for the composite z-score (in assay [1]; in the assay on XIP peptide (Xip251-270)) were 0.102 (inactive) and -0.564, respectively. Further, the z-score in assay [2] was -1.34; in assay [3], -0.2 (inactive); in assay [4], 0.557 (inactive); in assay [5], 0.457 (inactive).

Consider `O=C1O[C@H](c2ccccc2)[C@H](c2ccccc2)N2[C@H]1[C@@H](C(=O)O)[C@]1(C(=O)Nc3ccc(C#CCCO)cc31)[C@H]2c1ccc(O)cc1`, for which the composite z-score is 0.207 (inactive) in assay [1] and 0.901 with XIP peptide (Xip251-270). In addition, the z-score in assay [2] is -0.136; in assay [3] it was -5.42 (inactive); in assay [4] it was 0.11 (inactive); in assay [5], -0.002 (inactive).

For the molecule `C=CCOC(=O)[C@H]1[C@@H]2C(=O)O[C@@H](c3ccccc3)[C@@H](c3ccccc3)N2[C@@H](c2ccc(OCCOC(=O)[C@@H]3C[C@@H]4C(=O)N[C@@H](CCCC[N+](C)(C)C)C(=O)N4[C@@H]3c3ccc(O)cc3)cc2)[C@]12C(=O)Nc1ccccc12`, the composite z-score was 0.543 (inactive) in assay [1] and 0.637 with XIP peptide (Xip251-270). Moreover, the z-score in assay [2] is 0.327; in assay [3] it was 6.39 (inactive); in assay [4], -0.75 (inactive); in assay [5] it was -0.282 (inactive).

As for `O=C1OCCC=C[C@H]2OC34C=CCN(CCN5CCOCC5)C(=O)[C@H]3N(CCCCCCO)C(=O)[C@@H]4C12` (stereo not given in full), the results for the composite z-score (in assay [1]; in the assay with XIP peptide (Xip251-270)) were 0.995 (inactive) and 0.091, respectively. Further, the z-score in assay [2] is -0.0217; in assay [3], -5.15 (inactive); in assay [4], -0.334 (inactive); in assay [5], -0.109 (inactive).

`CN(C)C(=O)[C@]1(Cc2ccccc2N=[N+]=[N-])N=C(c2ccc(OCCCO)cc2)O[C@@H]1c1ccccc1`: the composite z-score was 1.03 (inactive) in assay [1] and 0.383 with XIP peptide (Xip251-270). The z-score was -2.02 in assay [2], -6.21 (inactive) in assay [3], -0.879 (inactive) in assay [4] and -1.26 (inactive) in assay [5].

As to `CCCCCN1CC=CC23O[C@@H]4/C=C\CCCOC(=O)C4[C@H]2C(=O)N(CCCO)[C@@H]3C1=O` (stereo not given in full), the composite z-score is 1.75 (inactive) in assay [1] and 0.772 with XIP peptide (Xip251-270). In addition, the z-score is -0.332 in assay [2], -5.09 (inactive) in assay [3], -0.297 (inactive) in assay [4] and -0.426 (inactive) in assay [5].

Regarding `CC[C@@H]1C=C(C(=O)O)[C@H](c2ccco2)N1S(=O)(=O)c1ccc(C)cc1`, the composite z-score was 3.88 (inactive) in assay [1] and -0.265 with XIP peptide (Xip251-270). Besides, the z-score was -0.761 in assay [2], -4.78 (inactive) in assay [3], 0.186 (inactive) in assay [4] and 0.162 (inactive) in assay [5].

Source of the values: PubChem BioAssay.
